Compound activity as filed in PubChem.
In the library only some 3.3% were active in any assay of this set; here they are far more common.
Sm TGR inh: inhibitors of Schistosoma mansoni thioredoxin glutathione reductase; Potency, µM (doses to about 114 µM), for the others: top-dose activity change, negative = inhibition, most hits filed as inhibitors; Q962Y6; purified TGR, DTNB reduction, TNB absorbance 405 nm; 3% of 360,000 active; note: nearly all actives have a fitted effect of over 60% in size
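TGR 20 nM + NADPH 100 uM (dispensed conc.), cpd preinc 15 min RT; start with NADPH (500 uM addition) then DTNB (15 mM addition). Kinetic TNB absorbance, 405 nm filter. Four-parameter Hill fit across titration.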
TbPYK inhibitor: blocks Trypanosoma brucei pyruvate kinase. Q57TT1. TbPYK enzyme, Kinase-Glo Plus ATP luminescence, 45 min. Potency, µM (series often up to 76.8 µM), without a hit: at the top dose activity, negative = inhibition, hits mostly inhibitors. 0.12% of 410,000 active. AID 624173; note: nearly all actives have a fitted effect of over 50% in size
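Activity of T. brucei pyruvate kinase was followed by Kinase-Glo Plus luminescence after the enzyme reacted 45 min at room temperature with 130 uM ADP (final) and substrate. Test compounds were added before ADP at multiple concentrations.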
RE007 growth inh: less growth of the S. pombe RE007 Vpr strain | S. pombe RE007 Vpr strain, BacTiter-Glo ATP luminescence, 24 h | Potency, µM (doses to about 92.2 µM), for inactives: at the highest dose activity change, negative = less growth, actives largely listed as inhibitors | 0.21% of 360,000 active | AID 651644; active = well fitted falling curve with a large enough effect; inconclusive = small, poorly fitted or top-dose-only effect; inactive = no such curve, though single readings can be large or run the other way; note: nearly all actives have a fitted effect of over 50% in size
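Fission yeast RE007 carrying one integrated HIV-1 vpr copy, seeded at OD 0.01 in PMG+AL medium with 23 nL pinned compound. Grown 24 h at 30 degrees; viability read by BacTiter-Glo luminescence after 5 min.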
Giardia FBPA inh: Giardia lamblia aldolase inhibition; A8B2U2; AID 2451; 0.71% of 290,000 active; Potency, µM (series often up to 59.6 µM), inactives show top-dose activity, negative = inhibition, hits mostly inhibitors; purified Giardia FBPA; note: nearly all actives have a fitted effect of over 55% in size
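Giardia FBPA (40 nM reagent) was preincubated 10 min at RT with compound (up to 57.5 uM final), then substrate plus GAPDH/TPI/NAD/arsenate coupling system with diaphorase/resazurin was added; resorufin fluorescence (525/598 nm) was read after 20 min.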
LmPK inhibitor: LmPK (Leishmania mexicana) enzyme inhibition; Potency, µM (titrated, usually from 57.5 µM), inactives show at the top dose activity change, negative = inhibition, hits mostly inhibitors; AID 1721; purified LmPK, Kinase-Glo ATP luminescence, 1 h; 0.37% of 290,000 active
Target sequence (Q27686 whole entry, looked up): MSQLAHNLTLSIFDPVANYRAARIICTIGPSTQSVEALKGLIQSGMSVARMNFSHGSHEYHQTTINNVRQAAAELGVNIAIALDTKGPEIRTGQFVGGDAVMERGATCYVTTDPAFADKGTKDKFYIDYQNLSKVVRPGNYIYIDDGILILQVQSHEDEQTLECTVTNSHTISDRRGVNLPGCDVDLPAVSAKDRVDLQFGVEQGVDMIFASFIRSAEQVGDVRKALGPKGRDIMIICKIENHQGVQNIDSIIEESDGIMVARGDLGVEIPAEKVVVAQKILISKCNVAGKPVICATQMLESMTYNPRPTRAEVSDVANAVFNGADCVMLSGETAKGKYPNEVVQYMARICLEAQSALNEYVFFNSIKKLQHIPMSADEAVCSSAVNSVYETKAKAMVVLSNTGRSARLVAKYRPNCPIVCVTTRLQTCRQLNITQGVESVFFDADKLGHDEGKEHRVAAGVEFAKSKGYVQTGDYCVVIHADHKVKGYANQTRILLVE
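Purified LmPK (0.1 nM) converted ADP (0.1 mM) to ATP with PEP (0.5 mM) in imidazole buffer pH 7.2 with KCl and MgCl2, 1 h at room temperature. ATP was read by Kinase-Glo luminescence; data normalized to uninhibited and no-enzyme controls.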
* hit, by the source's call; ? = inconclusive; . = no result shown; [ ] = another dose, or the depositor's remark. Unless noted, calls come from the whole dose curve; as a rule, active = well fitted curve in the direction sought with a large enough effect; inconclusive = small, poorly fitted or top-dose-only effect, or another doubt; inactive = no such curve, though single readings can be large; an effect the other way counts as inactive or inconclusive. % is set by controls: 0 for no effect and ±100 for the full control effect; potency is the fitted concentration of half-maximal effect.

SMILES | Sm TGR inh | TbPYK inhibitor | RE007 growth inh | Giardia FBPA inh | LmPK inhibitor
O=C(c1ccco1)N1CCN(Cc2csc(-c3ccccc3Cl)n2)CC1 | 50.1µM* | -2.2% | ? | . | -2.8%
Cc1ccc(-c2ccccc2)n1-c1cccc(C(=O)O)c1 | 20µM* | -9.7% | ? | 16.7% | 1.8%
O=C(N/N=C/c1ccc2ncccc2c1)c1ccco1 | -14.2% | -18.9% | -14.4% | 1.9% | 14.1µM*
Cc1cc(C)c2nc(-c3ccccn3)cc(C(=O)NCc3ccc(S(N)(=O)=O)cc3)c2c1 | 4.2% | 0.8% | 3.4% | -0.1% | -1.5%
COc1ccccc1N1CCN(Cc2ccc(O)c3ncccc23)CC1 | 50.1µM* | -3.1% | ? | ? | -6.3%
Cc1ccc(C)c(-n2c(-c3ccncc3)n[nH]c2=S)c1 | 0.8% | ? | 2.9% | ? | 20µM*
CCOC(=O)C1CCN(C(=O)CS(=O)Cc2nc(-c3ccc(C)cc3)oc2C)CC1 (stereo unspecified) | 3.98µM* | 1.5% | 0.1% | -5.0% | 0.1%
COc1ccc2[nH]c(=O)c(CN(Cc3cccs3)Cc3nnnn3Cc3ccccc3)cc2c1 | -0.1% | . | -5.8%[3.69 µM] | -4.0% | 4.7%
CC(=O)c1ccc(OCc2cc(C(=O)N3CC[C@@H]4CCCC[C@H]4C3)no2)cc1 | 12.6µM* | 5.3% | -5.5% | -6.3% | -1.2%
NS(=O)(=O)c1ccc(CNC(=O)CC23CC4CC(CC(C4)C2)C3)cc1 | -9.0% | -1.5% | 26.6% | -2.3% | 3.1%
O=[N+]([O-])c1cccc(Cn2cnc3c(=S)nc[nH]c32)c1 | . | -23.8% | 11.4% | . | .
COc1ccc(S(=O)(=O)N2CCC(C(=O)N[C@H](C(=O)NCc3ccco3)C(C)C)CC2)cc1 | 1.8% | -3.4% | 1.6% | . | 5.3%
O=C(NCc1ccc2c(c1)OCO2)c1nc(S(=O)(=O)Cc2ccccc2F)ncc1Cl | 25.1µM* | 0.3% | 2.2% | -2.3% | -2.6%
CCNc1nc(NCC)nc(N(C)/N=C/c2ccco2)n1 | 35.5µM* | 9.6% | -12.1% | ? | 5.0%
O=C(Oc1ccc(N(C(=O)c2ccncc2)S(=O)(=O)c2ccc(F)cc2)cc1)c1ccncc1 | 28.2µM* | -7.8% | 1.1% | -3.1% | 3.7%
CC1CCN(C(=O)C(=O)c2cn(CC(=O)N3CCCC3)c3ccccc23)CC1 | -11.6% | -2.0% | 4.2% | . | -3.1%
CCOc1ccc(NC(=O)CN2CCN(CC(=O)c3ccc(OCC)cc3)CC2)cc1 | 22.4µM* | -7.8% | -17.8% | -20.3% | 2.5%
COc1cccc(CNc2cccc3cccnc23)c1O | -6.5% | -9.3% | -16.5% | ? | -15.5%
CC(=O)Cc1nsc(Nc2cccc(C)c2)n1 | -3.9% | 2.0% | -12.7% | -3.8% | -7.5%
CCCc1cc(N2CCN(C(=O)c3ccco3)CC2)n2c(nc3ccccc32)c1C#N | 39.8µM* | 3.6% | 12.2% | 2.0% | -3.6%
O=C1c2ccccc2C(=O)c2c1cccc2N(CCO)CCO | -8.5% | -7.0% | -14.0% | -25.2% | -12.3%
Cc1ccc2c(CN3CCCCC3C)cc(=O)oc2c1 (stereo unspecified) | 1.8% | -5.6% | 18.3% | -10.7% | -0.8%
CC(=O)[C@@H]1[C@@H]2C(=O)N(c3ccc(F)c(Cl)c3)C(=O)[C@@H]2C2c3ccccc3C=CN21 (stereo partly specified) | 35.5µM* | . | . | ? | 5.2%
Cc1ccc(C(=O)Nc2nc(COc3ccccc3)cs2)s1 | 6.8% | -7.3% | 4.0% | 5.8% | 0.3%
NC1=NC(=O)/C(=C\c2ccco2)S1 | 3.16µM* | -21.9% | -22.2% | ? | 10.5%
SMILES | Sm TGR inh | TbPYK inhibitor | RE007 growth inh | Giardia FBPA inh | LmPK inhibitor
N#Cc1ccc(OC(=O)c2cnccn2)cc1 | 22.4µM* | 7.7% | 3.1% | -25.5% | 5.7%
Cc1c(C(=O)NCCc2ccc(Cl)cc2)sc2nc3n(c(=O)c12)CCCC3 | 44.7µM* | -5.5% | . | . | .
O=C(/C=C/c1ccco1)Nc1ccc2nn(-c3ccccc3)nc2c1 | 31.6µM* | -2.0% | 3.9% | -5.7% | 0.5%
Cn1cnc(S(=O)(=O)Nc2ccccc2N2CCOCC2)c1 | 2.5% | -9.1% | 1.1% | -4.5% | 1.4%
CCN1CCN(c2ncnc3c2cnn3-c2ccc(C)c(Cl)c2)CC1 | -5.8% | 1.0% | . | . | .
COc1cc(C(C(=O)NCC2CCCO2)N(C(=O)Cn2nnc3ccccc32)c2ccc(OC)c(OC)c2)ccc1O (stereo unspecified) | 44.7µM* | -3.7% | 2.8% | -2.3% | -0.2%
O=c1c2ccccc2nnn1CSc1nnc(COc2ccc(Cl)cc2)n1Cc1ccco1 | -14.7% | 4.5% | 4.7% | . | 2.2%
CS(=O)(=O)N1CC(C(=O)NN)Oc2ccc(Cl)cc21 (stereo unspecified) | 3.8% | -6.2% | -3.1% | 1.4% | 3.1%
COC/C=C/C1=CC2=CC(=O)C(C)(OC(=O)C3CCCC3)C(=O)C2=CO1 (stereo unspecified) | 3.55µM* | -6.3% | -20.1% | ? | -6.6%
O=C(c1ccc(F)cc1)N1c2nc(-c3ccco3)nn2C2(CCCCC2)[C@@H]2CCCC[C@@H]21 | ? | -7.4% | . | . | .
Oc1c(Br)cc(C=Nc2ccc3nc(-c4ccccc4)[nH]c3c2)c(O)c1Br | 17.8µM* | -8.8% | -8.5% | ? | 4.9%
O=C(NCc1ccco1)C1CCN(c2nc3ccccc3n2Cc2ccccc2F)CC1 | 44.7µM* | 0.6% | 14.3% | -1.8% | 1.8%
CNC(=O)C(C#N)(Cc1cc(C(C)=O)ccc1OC)Cc1cc(C(C)=O)ccc1OC | 39.8µM* | -2.7% | -9.9% | . | 2.2%
CSc1ccccc1C(=O)Nc1cccc([N+](=O)[O-])c1C | -2.2% | -15.3% | -14.9% | -1.0% | -0.1%
Cc1ccc(NC(=O)c2cc(C(C)(C)C)nn2Cc2ccccc2)cc1 | 2.2% | 0.3% | 5.2% | -4.5% | 7.9%
CN(C)CCNc1oc(COc2ccc(-c3ccccc3)cc2)nc1C#N | 44.7µM* | -8.4% | -6.7% | 1.8% | 1.2%
Cc1ccc(C)c(N2CCN(C(=O)c3cc4c(=O)oc5ccccc5c4s3)CC2)c1 | 89.1µM* | 2.9% | . | . | .
O=C/C=C/c1c(-c2ccccc2)cc2oc3ccccc3cc1-2 | 20µM* | -0.6% | -27.4% | -12.2% | 2.7%
CCCn1nnc(NC(=O)c2ccc3ccccc3c2)n1 | 1.6% | 0.5% | 0.7% | -6.5% | -0.7%
C=C(CC)C(=O)c1ccc(OCC(=O)O)c(Cl)c1Cl | 35.5µM* | -7.2% | 2.5% | ? | -2.2%
CCN(CC(=O)Nc1cc(Cl)ccc1C)C(=O)C1COc2ccccc2O1 (stereo unspecified) | 20µM* | -4.4% | -2.8% | . | .
Cc1nc(CCNC(=O)CC2C(=O)NCCN2Cc2ccccc2F)sc1C (stereo unspecified) | -29.5% | -6.2% | -17.0% | -14.1% | -1.8%
COc1ccc(CN(C)CC(=O)Nc2c(C)cccc2C)c(OC)c1 | 2.8% | 2.5% | -11.5% | 6.0% | 2.7%
